# Screening results: PubChem, National Center for Advancing Translational Sciences (NCATS)
# Sampled rows, rich in hits. Any-hit rate of the full collection: about 2.7%.
# Nrf2 inh – blocks Nrf2 signaling; A549 ARE-Fluc reporter, luciferase luminescence, 18-24 h; Potency, µM (top dose mostly 46 µM), inactives show at the highest dose activity change, negative = inhibition, hits mostly inhibitors; hit rate 2.1% among 360,000; AID 504444; also: potency is read from the fitted curve at half-maximal effect; % is scaled to controls: 0 for no effect and ±100 for the full control effect; nearly all actives have a fitted effect of over 60% in size
#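 Quantitative HTS in A549 cells stably bearing an antioxidant response element-firefly luciferase construct. Inhibition of Nrf2-driven transcription was scored by luminescence after 18-24 h of compound exposure at 37 °C.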
# ERG Ets-DNA blk – blocks human ERG Ets domain binding to DNA. hit rate 0.028% among 370,000. Potency, µM (top dose mostly 76.9 µM), without a hit: at the highest dose FP activity, negative = inhibition, hits mostly inhibitors. fluorescence polarization, His-ERG Ets domain / labelled DNA. AID 624246; active = well fitted inhibition curve with a large enough effect in the polarisation, with a control signal flat; inconclusive = small, poorly fitted or top-dose-only effect, or effect the other way, or a change in a side signal; inactive = no such curve, though single readings can be large or run the other way; the % refers to the polarisation;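 also: polarization taken with two DNA probes labelled with fluorescein and Texas red; potency is read from the fitted curve at half-maximal effect; % of control where 0% means no effect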
# Target sequence (P11308 whole entry, looked up, the tested form may be a part): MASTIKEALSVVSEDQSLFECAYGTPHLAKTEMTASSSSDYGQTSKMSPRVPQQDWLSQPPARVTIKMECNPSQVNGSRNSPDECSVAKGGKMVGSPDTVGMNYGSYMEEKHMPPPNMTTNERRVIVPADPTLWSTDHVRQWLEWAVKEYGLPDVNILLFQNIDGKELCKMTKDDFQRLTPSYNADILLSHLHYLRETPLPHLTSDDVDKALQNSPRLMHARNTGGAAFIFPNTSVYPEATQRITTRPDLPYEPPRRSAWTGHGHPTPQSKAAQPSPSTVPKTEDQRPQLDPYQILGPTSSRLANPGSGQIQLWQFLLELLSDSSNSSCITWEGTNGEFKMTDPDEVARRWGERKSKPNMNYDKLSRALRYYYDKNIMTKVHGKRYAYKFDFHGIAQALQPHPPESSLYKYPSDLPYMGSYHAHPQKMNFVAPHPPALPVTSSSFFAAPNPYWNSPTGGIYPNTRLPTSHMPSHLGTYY
#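 His-tagged ERG Ets domain (1 uM in the protein solution; 300mM KCl, 50mM Tris-HCl, 1mM EDTA, 1mM DTT, pH 7.5) received compound, then a probe mix of 5 nM fluorescein-DNA and 100nM Texas-615-DNA. Fluorescence polarization was read for both dyes.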
# Nrf2 activator – activates Nrf2 signaling | hit rate 0.31% among 410,000 | AREc32 ARE-luciferase reporter (MCF7-derived line), luminescence, 24 h | Potency, µM (top dose mostly 46.1 µM), for the others: top-dose activation, actives largely listed as activators; also: potency is read from the fitted curve at half-maximal effect; % of control where 0% means no effect; nearly all actives have a fitted effect of over 65% in size
#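 For detection, Steady-Glo was added and plates sat 30 min at RT; before that, AREc32_Fluc cells grown overnight in OPTI-MEM/5% FBS had been treated with 23 nL compound for 24 hr at 37 deg C.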
# ALOX12 inh – inhibitors of human 12S-lipoxygenase ALOX12. purified 12hLO, xylenol orange hydroperoxide absorbance. Potency, µM (top dose mostly 108 µM), inactives show at the top dose activity change, negative = inhibition, usual class: inhibitors. hit rate 1.1% among 580,000. P18054; also: potency is read from the fitted curve at half-maximal effect; % is scaled to controls: 0 for no effect and ±100 for the full control effect
#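 Hydroperoxide product was detected by ferrous iron/xylenol orange as the 573 to 405 nm absorbance ratio. Arachidonic acid at 40 uM (final) was turned over for 30 min at room temperature by 150 nM human 12hLO, pH 7.0 Hepes buffer, after 15 min compound preincubation.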
# A549 viability – A549 cytotoxicity, counter-screen for Nrf2 inhibitors; A549 ARE-Fluc cells, CellTiter-Fluor viability, 18-24 h; Potency, µM (doses to about 46 µM), without a hit: top-dose activity change, negative = cytotoxicity, actives largely listed as inhibitors; hit rate 0.16% among 390,000; also: potency is read from the fitted curve at half-maximal effect; % is scaled to controls: 0 for no effect and ±100 for the full control effect
#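 Cytotoxicity counterscreen: CellTiter-Fluor fluorescence was measured in A549 ARE_Fluc cells after 18-24 h of compound exposure in a concentration series. The subsequent BugLite luminescent read reports ARE-luciferase activity.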
# LDHA inh – inhibitors of human lactate dehydrogenase A; hit rate 0.15% among 480,000; P00338; purified LDHA, NADH/diaphorase-resazurin fluorescence; active compounds read low; activity change, % (values are at about 110 or 230 µM); in the data active = activity change below about -30%; inconclusive = mostly about -25% to -30%;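 also: plate controls were DMSO wells for no effect and wells without enzyme for full effect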
#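 Human LDH5 (2 nM) was incubated with 0.06 mM NADH and 0.2 mM pyruvate for 5 min at room temperature in Tris pH 7.4. Remaining NADH was coupled through diaphorase/resazurin, and resorufin fluorescence was read at 0 and 20 min.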
# Numbers without * were called inactive; ? = inconclusive; / = not tested or not shown; ! = not active in a repeat. Unless noted, calls follow the shape of the dose curve; as a rule, active = well fitted curve in the direction sought with a large enough effect; inconclusive = small, poorly fitted or top-dose-only effect, or another doubt; inactive = no such curve, though single readings can be large; an effect the other way counts as inactive or inconclusive.
SMILES,Nrf2 inh,ERG Ets-DNA blk,Nrf2 activator,ALOX12 inh,A549 viability,LDHA inh
CC(=O)Nc1ccc(-c2csc(-c3ccccc3C)n2)cc1,/,/,/,?,/,2
COC(=O)c1ccc2nc(-c3ccc(F)cc3)c(Cc3ccc(OC)cc3C)n2c1,/,/,0%,-30%,/,-3
S=C(NCc1ccc(Cl)cc1)Nc1ccc(Nc2ccccc2)cc1,/,/,/,18µM*,/,0
COc1cc(C#N)ccc1OCc1ccccc1Br,/,/,/,-9%,/,-2
Cc1ccc(NC(=O)NC(=O)CN2CCC(C(N)=O)CC2)c(C)c1,?,12%,3%,-3%,5%,-5
Cc1nn(-c2ccc(F)cc2)c2nc(N)c(C#N)c(-c3ccc(O)c(O)c3)c12,2%,2%,-1%,?,-11%,5
O=S(=O)(c1cc(O)ccc1O)c1cccc2c(S(=O)(=O)c3cc(O)ccc3O)cccc12,5%,-7%,-1%,32µM*,-7%,-1
Cc1ccc(-c2n[nH]c(=S)n2/N=C/c2cccn2C)cc1,-7%,3%,1%,25µM*,0%,-1
O=[N+]([O-])c1ccc(/C=N/Nc2cccc(Cl)c2)cc1,/,/,/,3.2µM*,/,10
Cc1cc(-c2n[nH]c(=S)n2/N=C/C=C/c2ccco2)n[nH]1,3%,-3%,3%,?,6%,-14
Cc1ccc(S(=O)(=O)Nc2ccccc2NS(=O)(=O)c2ccc(C)cc2)cc1,/,/,-1%,7.9µM*,/,-1
O=C(Nc1nc(-c2ccco2)c(-c2ccco2)s1)C1CCC1,-15%,6%,?,11µM*,-14%,1
Cc1cccc(S(=O)C(c2ccccc2)c2ccccc2)c1 (stereo not given),?,-12%,0%,?,-8%,-9
COc1cc(C)cc2oc(=O)c(CC(=O)NCCc3cccc(F)c3)c(C)c12,/,/,/,?,/,4
C=CCn1cccc(C(=O)Nc2ccc(OCC)cc2)c1=O,12µM*,-5%,4%,-5%,0%,-5
Cc1cc(NS(C)(=O)=O)cc2sc(NC(=O)c3ccccc3)nc12,/,/,/,?,/,-9
Oc1ccccc1-c1nc(NCc2cccnc2)c2ccccc2n1,12µM*,19%,-2%,-13%,?,-6
CCOC(=O)CNc1cccc(C(=O)O)c1,/,/,/,-28%,/,0
FC(F)Oc1ccc(-c2csc(=Nc3cccnc3)n2CC2CCCO2)cc1 (stereo not given),15µM*,-1%,1%,-14%,0%,-10
CN1CCN(Cc2cc(=O)oc3ccc(O)cc23)CC1,/,/,/,?,/,2
CC1CCC(N2CCN(S(C)(=O)=O)CC2)CC1 (stereo not given),0%,3%,0%,?,0%,-34*
COc1cc(/C=N/n2cnnc2)ccc1OS(=O)(=O)c1ccccc1[N+](=O)[O-],3%,7%,13µM*,10%,3%,-3
N#Cc1ccc(-c2cn(-c3ccccc3)c3[n+]2CCCS3)cc1,4%,6%,0%,?,1%,-4
N#CC1=C(N)Oc2c(c(=O)[nH]c3ccccc23)C1c1ccc(Br)cc1 (stereo not given),/,/,/,?,/,5
CC1(C)Cc2c(sc3ncn4nc(-c5cccc(O)c5)nc4c23)CO1,/,/,/,?,/,13
SMILES,Nrf2 inh,ERG Ets-DNA blk,Nrf2 activator,ALOX12 inh,A549 viability,LDHA inh
CC(=O)Nc1cc(O)c2nonc2c1O,21µM*,/,/,/,6.5µM*,25
CC(C)c1ccc(NC(=O)CCS(=O)(=O)c2ccc(Br)s2)cc1,26µM*,3%,6%,-17%,-2%,-2
Cn1nc(-c2ccccc2F)c2cc(C(=O)Nc3ccc4c(c3)OCCO4)sc21,15µM*,1%,6%,-18%,?,-7
O=C(O)c1cccc(N2C(=O)/C(=C/c3ccc([N+](=O)[O-])cc3)C=C2c2ccccc2)c1,1%,9%,0%,35µM*,-8%,-3
O=C(O)c1csc(-c2cccc(Cl)c2)n1,0%,-3%,-1%,-21%,-2%,-5
COCCSc1nc2c(c(=O)[nH]c(=O)n2C)n1CCCc1ccccc1,?,1%,4%,28µM*!,21%,-7
